We go through 33 compounds from PubChem BioAssay AID1508615 (Milbrandt Lab, Department of Genetics, Washington …, 2020).

Hit rate of the full screen: of about 1,600 compounds, about 20 (1%) were called active. This is one part of a sample in which actives are shown more often than they occur. A number with no mark means an inactive call.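 How the source made its calls: active means ratio of uncleaved NAD to its breakdown product ADP-ribose above 4, meaning the enzyme was inhibited; inactive means the rest.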

Sequence of NAD(+) hydrolase SARM1 (Homo sapiens) (Q6SZW1 whole entry, looked up): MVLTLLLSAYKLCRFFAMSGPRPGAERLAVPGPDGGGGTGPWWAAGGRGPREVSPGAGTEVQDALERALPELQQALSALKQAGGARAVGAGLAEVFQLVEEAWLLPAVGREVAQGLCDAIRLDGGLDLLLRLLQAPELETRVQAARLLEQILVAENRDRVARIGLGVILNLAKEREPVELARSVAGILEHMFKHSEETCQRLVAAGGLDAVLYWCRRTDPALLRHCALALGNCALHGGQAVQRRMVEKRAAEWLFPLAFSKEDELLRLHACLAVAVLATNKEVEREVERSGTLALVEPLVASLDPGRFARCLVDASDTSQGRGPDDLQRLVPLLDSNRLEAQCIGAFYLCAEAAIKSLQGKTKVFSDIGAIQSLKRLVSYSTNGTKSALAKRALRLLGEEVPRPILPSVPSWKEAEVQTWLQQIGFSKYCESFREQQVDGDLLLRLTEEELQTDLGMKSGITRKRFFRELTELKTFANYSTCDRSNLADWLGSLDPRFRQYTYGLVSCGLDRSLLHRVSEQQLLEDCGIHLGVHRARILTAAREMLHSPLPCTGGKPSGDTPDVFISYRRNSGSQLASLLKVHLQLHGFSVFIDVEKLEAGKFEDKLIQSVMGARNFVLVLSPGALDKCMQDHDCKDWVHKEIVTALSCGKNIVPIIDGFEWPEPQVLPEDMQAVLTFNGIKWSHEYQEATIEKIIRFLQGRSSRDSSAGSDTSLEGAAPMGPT

This assay has as its target NAD(+) hydrolase SARM1 (Homo sapiens) (UniProt Q6SZW1). The assay can be described thus: inhibition of SAM-TIR NAD hydrolysis to ADPR – cell lysate, HPLC readout, primary screen (AID 1508615).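 Further: substrate NAD at 5 µM with 60 min at 37 °C.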 As to conditions: HEK293T SAM-TIR lysate, NAD/ADPR ratio by HPLC; at 5 µM; active compounds read high.
With `NC(=O)SCC(=O)Nc1ccccc1C(=O)O`, the NAD/ADPR ratio is 3.
The result for `Cc1ccc(C(C)C)cc1NC(=O)Nc1ccc([N+](=O)[O-])cc1` reads 3; that for `Cc1cc(O)c(-c2cc(O)c(C)cc2O)cc1O`, 5.8 (active); that for `Cc1cc2cc3c(=O)[nH]c(=O)cc-3n(CC(O)C(O)C(O)CO)c2cc1C` (stereo not drawn), 3.3.
The same measure for `C=CCOc1ccnc(-c2ccccc2)n1`: 3.
Turning to `CCOc1ccc(NC(=O)C2CCCN(C)C2)cc1` (stereo not drawn), the NAD/ADPR ratio was 11.2 (active).
With `NC(=S)Nc1cccc(Cl)c1`, the NAD/ADPR ratio is 3.
The same measure for `Cn1c2ccccc2c2ccc3c(c21)C(=O)C=CC3=O`: 12.5 (active).
The same measure for `N/C(CC(=O)Nc1cc(C(F)(F)F)ccc1Cl)=N\O`: 3; for `COc1ccc2c(c1)c1ccc3c(c1n2C)C(=O)C=CC3=O`: 7.6 (active).
As to `COc1ccc(C2=NC(=O)NC2c2ccc(OC)cc2)cc1` (stereo not drawn), the NAD/ADPR ratio was 3.
As to `Cc1cccc2c1c1ccc3c(c1n2C)C(=O)C=CC3=O`, the NAD/ADPR ratio is 8.3 (active).
The same measure for `CNc1ncn(-c2c(C)cccc2C)c(=O)n1`: 3.
For `O=c1cc[nH]c2c(Cl)cccc12`, the NAD/ADPR ratio is 3.
The same measure for `Clc1ccc(-c2n[nH]c3c2Cc2ccccc2-3)cc1Cl`: 3; for `CCOP(=O)(OCC)/C(C#N)=C/c1ccc(-c2ccc(F)cc2F)o1`: 3; for `CC1(C)CC2(C)OC2C2(C1)N=NC(=Nc1ccccc1)O2` (stereo not drawn): 3.
The same measure for `Cc1nc2ccc(Cl)cn2c1[N+](=O)[O-]`: 3; for `Cc1[nH]c(=S)[nH]c(=O)c1CCC1OCCO1`: 3.
The same measure for `CN1CN(C)C(c2ccncc2)=C1c1ccncc1`: 3; for `O=C(O)C(c1ccccc1)C1(O)CCCCC1` (stereo not drawn): 3; for `CC(=O)Nc1ccc(Cc2nc3c([nH]2)c(=O)n(C)c(=O)n3C)cc1`: 3.
Take `Cc1ccc2c(c1)c1ccc3c(c1n2C)C(=O)C=CC3=O`: the NAD/ADPR ratio was 5.6 (active).
The same measure for `CC(=O)c1cc(O)c2ccccc2c1O`: 10.2 (active); for `CCOc1ccc(NC(=O)c2cc3ccccc3cc2O)cc1`: 3; for `Cc1cccc(Nc2sc(C(=O)c3cc4cc(Cl)ccc4o3)c(N)c2C#N)c1`: 3.
The result for `Nc1ccnn1-c1ccccc1` reads 3.
`S=c1c2[nH]cnc2ncn1CCSc1ncnc2nc[nH]c12`: the NAD/ADPR ratio is 3.
Take `CC(C)(NC(=O)c1cc(Cl)c2ccccc2c1O)C(=O)O`: the NAD/ADPR ratio is 3.
As to `CS/C(=C\c1ccc(C(=O)c2ccc(C)cc2)n1C)S(C)=O` (stereo not drawn), the NAD/ADPR ratio is 3.
On to `CCOC(=O)Cc1cc(=O)[nH]n(-c2ccccc2)c1=O`, for which the NAD/ADPR ratio is 3.
As for `Cc1cc2c(cc1[N+](=O)[O-])NC(CNC(C)C)CC2` (stereo not drawn), the NAD/ADPR ratio was 3.
Take `COc1ccc2nc3cc(Cl)ccc3c(C#N)c2c1`: the NAD/ADPR ratio was 3.
